Measured values: ChEMBL document CHEMBL4513146, “CO-ADD screening of Karazin Kharkiv National University (Ukraine) compounds”
Measured potencies and affinities stand elsewhere.

Tested on: Cryptococcus neoformans
Conditions: Concentration 32 ug.mL-1; ASSAY_TEST Inhibition of Fungal Growth; detection method Resazurin; Absorption (OD600-OD570); plate type 384well; NBS; CORNING #3640

For `Cc1nnc2c(S(=O)(=O)N(Cc3ccccc3Cl)c3ccc(F)c(F)c3)cccn12`, which Inhibition is on record?
Its Inhibition is -7.47%.

Which Inhibition does the source give for `Cc1ccc(NC(=O)Cn2nc3c4c5c(sc4ncn3c2=O)CCCC5)cc1C` here?
The Inhibition was -29.29%.

Which Inhibition does the source give for `O=C(Cn1nc2nc(Nc3ccc(F)cc3)ccn2c1=O)Nc1ccc(F)cc1` here?
Its Inhibition is -2.56%.

For `CC(C)c1nnc2c(=O)n(CC(=O)Nc3cc(Cl)ccc3Cl)c3ccccc3n12`, which Inhibition is on record?
Its Inhibition is -8.45%.

How did the Inhibition turn out when `COc1cccc(Sc2nc3ccccc3n3c(=O)n(CC(=O)Nc4cc(C)cc(C)c4)nc23)c1` was run?
Its Inhibition is -11.67%.

For `Cc1cc(C)cc(Nc2nc(C)cc3nn(CC(=O)Nc4ccc(Cl)cc4)c(=O)n23)c1`, which Inhibition is on record?
Its Inhibition is -4.1%.

How did the Inhibition turn out when `COc1cccc(CN(c2ccc(F)cc2)S(=O)(=O)c2cccn3cnnc23)c1` was run?
Its Inhibition is -1.54%.

For `CCOc1ccccc1NC(=O)Cn1nc2c(Sc3cccc(C)c3)nccn2c1=O`, which Inhibition is on record?
The Inhibition was -13.32%.

Which Inhibition does the source give for `O=C(Cn1nc2c3cc(-c4ccc(F)cc4)nn3ccn2c1=O)Nc1ccccc1` here?
Its Inhibition is -11.97%.

For `COc1ccc(CN(c2cc(C)cc(C)c2)S(=O)(=O)c2cccn3cnnc23)cc1F`, which Inhibition is on record?
Its Inhibition is -10.15%.

For `Cc1ccc(NC(=O)Cn2c(=O)c3nnc(C(C)C)n3c3ccccc32)cc1F`, which Inhibition is on record?
The Inhibition was -30.05%.

For `Cc1ccc(-c2ccc3nn(CC(=O)N4CCN(c5ccccc5)CC4)c(=O)n3n2)cc1C`, which Inhibition is on record?
Its Inhibition is -5.58%.

Which Inhibition does the source give for `CCCc1nnc2c(=O)n(CC(=O)Nc3ccc4c(c3)OCCO4)c3ccccc3n12` here?
Its Inhibition is -31.27%.

Which Inhibition does the source give for `O=C(Cn1nc2c(SC3CCCCC3)nccn2c1=O)Nc1ccc(F)c(Cl)c1` here?
The Inhibition was -24.22%.

Which Inhibition does the source give for `COc1ccc(N(Cc2ccc(Cl)cc2)S(=O)(=O)c2ccc3nncn3c2)cc1` here?
The Inhibition was -7.19%.

Which Inhibition does the source give for `COc1ccc(-c2cc3c4nn(CC(=O)NCc5ccc(Cl)cc5)c(=O)n4ccn3n2)cc1` here?
Its Inhibition is -24.2%.

With `O=C(Cn1nc2ccc(-c3ccc(Cl)cc3)nn2c1=O)N1CCN(c2ccccc2F)CC1` as the compound, how does the Inhibition read?
Its Inhibition is -11.05%.

How did the Inhibition turn out when `O=C(CSc1nnc2c(=O)n(-c3ccc(Br)cc3)ccn12)c1ccc(F)cc1` was run?
Its Inhibition is -8.48%.

Which Inhibition does the source give for `COc1ccc(-c2cc3c4nnc(SCC(=O)Nc5ccccc5Cl)n4ccn3n2)cc1` here?
The Inhibition was -26.87%.

With `Cn1c(=O)c2ccc(C(=O)NC3CCCCC3)cc2n2c(=O)n(CC#N)nc12` as the compound, how does the Inhibition read?
The Inhibition was -18.77%.

How did the Inhibition turn out when `Cc1ccc(NC(=O)Cn2nc3c(SC4CCCCC4)nccn3c2=O)cc1F` was run?
The Inhibition was -26.18%.

`O=C(Cn1nc2ccc(C(=O)NCc3ccccc3)cn2c1=O)Nc1ccc2c(c1)OCO2` was tested. Which Inhibition did it give?
The Inhibition was -36.87%.

For `O=c1n(Cc2cccc(C(F)(F)F)c2)nc2c(S(=O)(=O)N3CCCCC3)cccn12`, which Inhibition is on record?
The Inhibition was -8.66%.

With `Cc1ccc(Cn2nc3c(=O)n(-c4cccc(Cl)c4C)ccn3c2=O)cc1` as the compound, how does the Inhibition read?
Its Inhibition is -17.53%.

`CCOc1ccccc1CNC(=O)CCc1nnc2ccc(-c3ccc(C)cc3)nn12` was tested. Which Inhibition did it give?
The Inhibition was -5.38%.

`COc1cccc(-n2ccn3c(SCc4ccc(Cl)cc4)nnc3c2=O)c1` was tested. Which Inhibition did it give?
The Inhibition was -6.31%.

How did the Inhibition turn out when `Cc1ccc(-n2ccn3c(=O)n(Cc4ccc(F)cc4)nc3c2=O)cc1C` was run?
Its Inhibition is -18.28%.

Which Inhibition does the source give for `COc1ccc(NC(=O)Cn2nc3nc(Nc4ccc(F)cc4)ccn3c2=O)cc1F` here?
Its Inhibition is -11.45%.

Which Inhibition does the source give for `COc1ccc(C(=O)CSc2nnc3c(=O)n(-c4ccccc4)ccn23)cc1OC` here?
Its Inhibition is -8.66%.

`Cc1nnc2c(S(=O)(=O)N(Cc3ccc(F)cc3)c3ccc(Cl)cc3)cccn12` was tested. Which Inhibition did it give?
The Inhibition was -7.17%.

For `COc1ccccc1NC(=O)Cn1c(=O)c2nnc(C(C)C)n2c2ccccc21`, which Inhibition is on record?
Its Inhibition is -9.5%.

How did the Inhibition turn out when `CCc1ccc(N(Cc2ccc(C)cc2)S(=O)(=O)c2cccn3c(C)nnc23)cc1` was run?
The Inhibition was -6.65%.

`COc1cccc(CNC(=O)CSc2nnc3c4cc(-c5cc(C)ccc5C)nn4ccn23)c1OC` was tested. Which Inhibition did it give?
Its Inhibition is -25.27%.

For `CCOc1ccc(-n2ccn3c(SCC(=O)c4ccc(C)cc4)nnc3c2=O)cc1`, which Inhibition is on record?
Its Inhibition is -5.35%.

How did the Inhibition turn out when `O=C(Cn1nc2n(Cc3ccccc3)c(=O)c3ccccc3n2c1=O)Nc1ccc2c(c1)OCO2` was run?
Its Inhibition is -11.06%.

How did the Inhibition turn out when `Cc1ccc(-c2cc3c4nnc(SCC(=O)Nc5ccc(C#N)cc5)n4ccn3n2)cc1` was run?
Its Inhibition is -27.44%.

`COc1cccc(-n2ccn3c(-c4ccc([N+](=O)[O-])cc4)nnc3c2=O)c1` was tested. Which Inhibition did it give?
Its Inhibition is -18.73%.

With `CCCCn1c(=O)c2sccc2n2c(=O)n(CC(=O)NC(C)C)nc12` as the compound, how does the Inhibition read?
The Inhibition was -16.69%.

`COC(=O)c1ccc(CN(c2cccc(C)c2)S(=O)(=O)c2cccn3c(C)nnc23)o1` was tested. Which Inhibition did it give?
The Inhibition was -7.03%.

How did the Inhibition turn out when `O=C(CSc1nnc2c(=O)n(-c3cccc(F)c3)ccn12)NCCc1ccccc1` was run?
The Inhibition was -10.18%.
